Experiment [1] in a line: qHTS assay to identify small molecule agonists of the peroxisome proliferator-activated receptor delta (PPARd) signaling pathway - cell viability counter screen (AID 743211). Also: nearly all actives have a fitted effect of over 55% in size. Also: potency is read from the fitted curve at half-maximal effect. Summed up:
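HEK293H PPARd-bla, 3000 cells/well; 5 h preincubation 37C/5% CO2; cpd in DMSO, 17 h 37C; B/G FRET substrate 2 h RT; CellTiter-Glo 30 min RT, luminescence.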

Experiment [2] addresses Peroxisome proliferator-activated receptor delta (Homo sapiens) (UniProt Q03181). As to the kind of experiment: qHTS assay to identify small molecule antagonists of the peroxisome proliferator-activated receptor delta (PPARd) signaling pathway (AID 743215; active = well fitted inhibition curve with a large enough effect in the signal ratio in the repeat runs, not every such curve was filed as active; the % refers to the signal ratio;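 also: cells stimulated with agonist L165041 at 300 nM final during compound exposure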; also: potency is read from the fitted curve at half-maximal effect). An outline of the steps: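 Here, a reporter line (HEK293H, beta-lactamase under a UAS) measures PPARd signaling. Compounds are tested against agonist L165041 at 300 nM final concentration over 17 h at 37 C, with fluorescence read after substrate.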

Experiment [3] is described as follows: qHTS assay to identify small molecule agonists of the farnesoid-X-receptor (FXR) signaling pathway - cell viability counter screen (AID 743218). Also: nearly all actives have a fitted effect of over 45% in size. Also: potency is read from the fitted curve at half-maximal effect. An outline of the steps: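 Quantitative HTS counter screen measuring ATP-based viability via CellTiter-Glo luminescence in HEK 293T cells carrying a UAS-driven beta-lactamase reporter, after 16 h compound exposure at 37 C.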
On the technique in general: qHTS replaces the single test concentration by a dilution series.

The nature of experiment [4]: qHTS assay to identify small molecule antagonists of the farnesoid-X-receptor (FXR) signaling pathway - cell viability counter screen (AID 743221; active = well fitted cell-killing curve with a large enough effect in the repeat runs, not every such curve was filed as active; also: nearly all actives have a fitted effect of over 50% in size; also: potency is read from the fitted curve at half-maximal effect). An outline of the steps:
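Luminescence from CellTiter-Glo measures cytotoxicity in GeneBLAzer FXR-UAS-bla HEK 293T cells. Cells were exposed to compounds with 50 uM chenodeoxycholic acid (final) for 16 h at 37 C, in wells also used for the reporter readout.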

In experiment [5] the target is Vitamin D3 receptor (Homo sapiens) (UniProt P11473). As to the kind of experiment: qHTS assay to identify small molecule agonists of the vitamin D receptor (VDR) signaling pathway (AID 743222; calls by dose curve). Summed up: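 Tox21 cell reporter format: VDR-bla line, 16 h compound exposure in 5% CO2 at 37C, then fluorescence intensity after 2 h with LiveBLAzer B/G FRET substrate.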
Vitamin D3 receptor (Homo sapiens), sequence (P11473 whole entry, looked up): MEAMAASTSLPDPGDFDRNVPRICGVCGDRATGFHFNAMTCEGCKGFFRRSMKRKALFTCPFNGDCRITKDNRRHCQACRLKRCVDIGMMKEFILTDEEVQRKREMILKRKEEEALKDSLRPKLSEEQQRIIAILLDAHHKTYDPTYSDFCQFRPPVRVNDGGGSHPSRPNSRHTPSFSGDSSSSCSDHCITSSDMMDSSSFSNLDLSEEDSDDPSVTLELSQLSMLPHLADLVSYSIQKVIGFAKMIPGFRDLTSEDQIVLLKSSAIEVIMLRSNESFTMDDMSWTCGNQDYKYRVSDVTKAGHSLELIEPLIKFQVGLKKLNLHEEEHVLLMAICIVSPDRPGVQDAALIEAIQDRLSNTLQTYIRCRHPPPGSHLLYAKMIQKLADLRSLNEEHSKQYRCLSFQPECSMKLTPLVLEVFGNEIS
A short description of experiment [6]: qHTS assay to identify small molecule agonists of the vitamin D receptor (VDR) signaling pathway - cell viability counter screen (AID 743224). Also: nearly all actives have a fitted effect of over 50% in size. Also: potency is read from the fitted curve at half-maximal effect. Summed up:
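CellTiter-Glo viability readout on VDR-bla cells, measured after 16 h of compound treatment at 37C in the same wells.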

Experiment [7] is described as follows: qHTS assay to identify small molecule antagonists of the vitamin D receptor (VDR) signaling pathway - cell viability counter screen (AID 743225). Also: nearly all actives have a fitted effect of over 50% in size. Also: potency is read from the fitted curve at half-maximal effect. An outline of the steps:
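Read-out: CellTiter-Glo luminescence measured 30 min after reagent addition at room temperature. Cells were VDR-bla HEK 293T exposed 16 h at 37C, 5% CO2, to compound with 3 nM final calcitriol agonist.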

A short description of experiment [8]: qHTS assay to identify small molecule agonists of the NFkB signaling pathway - cell viability counter screen (AID 1159515; calls by dose curve; also: nearly all actives have a fitted effect of over 55% in size; also: potency is read from the fitted curve at half-maximal effect). An outline of the steps: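 Tox21 library compounds were tested for cytotoxicity against NFkB-bla ME-180 cells during a 5 hr exposure at 37 C. CellTiter-Glo luminescence served as the viability read-out.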
Experiment [9] in a line: qHTS assay to identify small molecule agonists of the endoplasmic reticulum stress response signaling pathway - cell viability counter screen (AID 1159517; calls by dose curve; also: nearly all actives have a fitted effect of over 50% in size; also: potency is read from the fitted curve at half-maximal effect). Summed up: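 In parallel with the ESRE reporter read, cytotoxicity was scored by CellTiter-Glo luminescence (30 min, room temperature) on HeLa ESRE-bla cells dosed for 5 hr.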
Experiment [10] is described as follows: qHTS assay to identify small molecule antagonists of the retinoid-related orphan receptor gamma (ROR-gamma) signaling pathway - cell viability counter screen (AID 1159520). Also: nearly all actives have a fitted effect of over 50% in size. Also: potency is read from the fitted curve at half-maximal effect. Summed up:
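Tet-on ROR gamma CHO cells were given compounds for 2 hr, then doxycycline hyclate at 1 uM final, and incubated 16 hr at 37 C. Viability was measured as ATP content by CellTiter-Glo luminescence.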

Experiment [11] in a line: qHTS assay to identify small molecule agonists of the AP-1 signaling pathway - cell viability counter screen (AID 1159525; calls by dose curve; also: nearly all actives have a fitted effect of over 55% in size; also: potency is read from the fitted curve at half-maximal effect). Summed up:
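Same-well cytotoxicity counter screen of the Tox21 10K library in ME-180 cells. The readout is ATP-dependent luminescence after 5 h compound treatment. Data are normalised to DMSO and tetra n-octyl ammonium bromide controls.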

The target of experiment [12] is Vitamin D3 receptor (Homo sapiens) (UniProt P11473). As to the kind of experiment: qHTS assay to identify small molecule antagonists of the vitamin D receptor (VDR) signaling pathway (AID 743223; active = well fitted inhibition curve with a large enough effect in the signal ratio in the repeat runs, not every such curve was filed as active; the % refers to the signal ratio). An outline of the steps:
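Antagonist mode uses 1alpha,25-dihydroxyvitamin D3 at 3 nM final as stimulus. VDR-bla cells receive compounds in DMSO, incubate 16 h at 37C, then a beta-lactamase FRET substrate for 2 h at room temperature before fluorescence measurement.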

In experiment [13] the target is Nuclear receptor ROR-gamma (Homo sapiens) (UniProt P51449). As to the kind of experiment: qHTS assay to identify small molecule antagonists of the retinoid-related orphan receptor gamma (ROR-gamma) signaling pathway (AID 1159521; also: nearly all actives have a fitted effect of over 50% in size; also: potency is read from the fitted curve at half-maximal effect). Summed up: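 CHO Tet-on RORγ, RORE-luc reporter. Cpd 2 h pre-incubation, then dox hyclate 1 uM final, 16 h, 37 C/5% CO2. ONE-Glo luminescence; decrease = antagonist.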

A short description of experiment [14]: qHTS assay to identify small molecule agonists of the AP-1 signaling pathway (AID 1159526; calls by dose curve).
Experiment [15] has as its target Peroxisome proliferator-activated receptor delta (Homo sapiens) (UniProt Q03181). Kind of experiment: qHTS assay to identify small molecule agonists of the peroxisome proliferator-activated receptor delta (PPARd) signaling pathway (AID 743212; calls by dose curve). Summed up: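 Tox21 library screened in GeneBLAzer PPARd UAS-bla HEK293H cells. After compound treatment at 37 C, a FRET-based beta-lactamase substrate was applied for 2 h and fluorescence recorded.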

Experiment [16] addresses Bile acid receptor (Homo sapiens) (UniProt Q96RI1). Kind of experiment: qHTS assay to identify small molecule antagonists of the farnesoid-X-receptor (FXR) signaling pathway (AID 743217; active = well fitted inhibition curve with a large enough effect in the signal ratio in the repeat runs, not every such curve was filed as active; the % refers to the signal ratio). An outline of the steps:
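Test compounds are pin-transferred onto FXR-bla HEK 293T cells, then chenodeoxycholic acid is added at 50 uM final. After 16 h at 37 °C, LiveBLAzer B/G substrate is applied for 2 h at room temperature and fluorescence read.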

A short description of experiment [17]: qHTS assay to identify small molecule antagonists of the peroxisome proliferator-activated receptor delta (PPARd) signaling pathway - cell viability counter screen (AID 743213). Also: nearly all actives have a fitted effect of over 50% in size. Also: potency is read from the fitted curve at half-maximal effect. An outline of the steps: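 PPARd-bla HEK293H cells (3000/well) got compound plus 300 nM L165041 agonist for 17 h at 37 C. Viability in the same wells came from CellTiter-Glo luminescence after 30 min at room temperature.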

In experiment [18] the target is Retinoic acid receptor RXR-alpha (Homo sapiens) (UniProt P19793). Kind of experiment: qHTS assay to identify small molecule agonists of the RXR signaling pathway (AID 1159527; calls by dose curve; also: nearly all actives have a fitted effect of over 35% in size). Summed up:
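Read-out: beta-lactamase FRET ratio (405 nm excitation, 460 and 530 nm emission) after 2 hr substrate loading at room temperature. Cells were RXR-alpha-UAS-bla HEK 293T treated with compounds for 16 hr in 2% charcoal-stripped FBS medium.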

The structures appear in SMILES notation. Several values for one entry are separate records, joined by “and”; a condition that tells them apart may be missing. Identical values can stand only once. Records with an inconclusive call do not appear. Some compounds were tested as several samples or in several runs, with calls that do not always agree. Activity calls are given as the source filed them. Unless noted, calls follow the shape of the dose curve; as a rule, active = well fitted curve in the direction sought with a large enough effect in the repeat runs; inconclusive = weak or mixed curves; inactive = no such curve, though single readings can be large; an effect the other way counts as inactive or inconclusive.

Peroxisome proliferator-activated receptor delta (Homo sapiens), sequence (Q03181 whole entry, looked up): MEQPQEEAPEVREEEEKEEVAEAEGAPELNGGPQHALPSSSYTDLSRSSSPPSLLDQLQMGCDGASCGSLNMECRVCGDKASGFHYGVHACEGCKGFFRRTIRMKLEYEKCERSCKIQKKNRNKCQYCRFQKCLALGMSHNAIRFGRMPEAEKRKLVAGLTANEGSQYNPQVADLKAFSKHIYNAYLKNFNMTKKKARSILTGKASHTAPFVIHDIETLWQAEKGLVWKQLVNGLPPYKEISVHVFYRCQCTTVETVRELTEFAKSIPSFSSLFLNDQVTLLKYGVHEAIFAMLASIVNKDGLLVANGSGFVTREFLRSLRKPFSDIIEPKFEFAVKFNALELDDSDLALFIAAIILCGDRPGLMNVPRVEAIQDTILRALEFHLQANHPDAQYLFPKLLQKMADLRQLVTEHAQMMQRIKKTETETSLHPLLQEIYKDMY
Retinoic acid receptor RXR-alpha (Homo sapiens), sequence (P19793 whole entry, looked up): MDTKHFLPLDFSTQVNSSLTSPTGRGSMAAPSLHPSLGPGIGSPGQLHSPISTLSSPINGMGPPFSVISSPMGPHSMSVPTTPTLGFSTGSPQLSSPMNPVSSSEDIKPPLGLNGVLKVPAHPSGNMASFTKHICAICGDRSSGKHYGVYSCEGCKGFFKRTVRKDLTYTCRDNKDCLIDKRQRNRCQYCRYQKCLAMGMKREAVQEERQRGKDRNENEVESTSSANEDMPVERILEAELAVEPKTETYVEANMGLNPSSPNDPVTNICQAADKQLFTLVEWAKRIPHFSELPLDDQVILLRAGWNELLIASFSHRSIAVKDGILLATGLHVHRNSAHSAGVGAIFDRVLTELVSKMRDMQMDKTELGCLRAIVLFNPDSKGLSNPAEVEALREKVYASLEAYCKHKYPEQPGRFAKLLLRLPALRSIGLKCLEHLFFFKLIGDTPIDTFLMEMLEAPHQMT
Bile acid receptor (Homo sapiens), sequence (Q96RI1 whole entry, looked up): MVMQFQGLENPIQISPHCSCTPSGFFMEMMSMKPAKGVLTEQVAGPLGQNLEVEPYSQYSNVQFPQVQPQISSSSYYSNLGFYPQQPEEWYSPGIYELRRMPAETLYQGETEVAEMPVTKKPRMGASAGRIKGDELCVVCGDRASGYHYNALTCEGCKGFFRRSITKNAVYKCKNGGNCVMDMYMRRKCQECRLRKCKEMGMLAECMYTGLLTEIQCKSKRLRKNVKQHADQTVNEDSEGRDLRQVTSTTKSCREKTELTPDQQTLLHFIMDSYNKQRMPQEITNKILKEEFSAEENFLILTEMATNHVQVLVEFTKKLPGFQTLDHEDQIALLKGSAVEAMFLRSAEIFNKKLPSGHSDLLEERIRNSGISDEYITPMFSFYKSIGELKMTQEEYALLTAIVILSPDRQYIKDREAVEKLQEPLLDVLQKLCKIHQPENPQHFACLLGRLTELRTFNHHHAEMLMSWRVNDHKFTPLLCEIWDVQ

With `C=CC(=O)[O][Sn]([CH2]CCC)([CH2]CCC)[CH2]CCC`, the Potency in experiment [1] is 1.95 µM (active); in experiment [2] it was 0.776 µM (active); in [3], 1.1 µM (active); in experiment [4], 3.89 µM (active); in experiment [6], 1.38 µM (active); in [7], 3.09 µM (active). Also, the Potency in [8] was 0.977 µM (active); in experiment [9] it was 977 nM (active); in experiment [10], 1.09 µM (active); in [11], 2.45 µM (active). Moreover, in [5], the Potency result is “inactive”.
With `C[C@]12C/C(=C/O)C(=O)C[C@@H]1CC[C@@H]1[C@@H]2CC[C@@]2(C)[C@H]1CC[C@]2(C)O`, the Potency in [1] is 49.4 µM (active); in experiment [9], 24.8 µM (active) and 16.9 µM (active); in [10], 61.7 µM (active); in [13], 30.9 µM (active) and 29.8 µM (active). In addition, the Potency entry in experiment [4], in experiment [12], in experiment [6], in experiment [7], in experiment [8] and in experiment [11] was “inactive” in each case. Besides, the Potency result in experiment [14] is “inactive”.
Take `O=C1C(Cl)=C(Cl)C(=O)C(Cl)=C1Cl`: the Potency in experiment [1] is 15.5 µM (active); in experiment [3], “inactive and 19.5 µM (active)”; in experiment [6], 12.3 µM (active) and 13.8 µM (active); in [7], 17.4 µM (active); in experiment [8], 38.9 µM (active); in [9], 54800 nM (active). For the same molecule, the Potency in [10] was 15.3 µM (active); in experiment [13], 12.1 µM (active) and 30.6 µM (active). For the same molecule, the Potency entry in [15], in experiment [16], in [4], in experiment [5] and in experiment [11] was “inactive” in each case.
Regarding `Oc1cc(Cl)c(Cl)c(Cl)c1Cl`, the figures for the Potency in experiment [3], in [6] and in [13] were 47.8 µM (active), 24 µM (active) and 23.8 µM (active), respectively. For the same molecule, the Potency entry in experiment [8], in [9] and in experiment [11] was “inactive” in each case.
In the case of `CN(C)C(=S)SSC(=S)N(C)C`, the Potency in [1] was 76.5 nM (active) and 38.9 nM (active) and 188 nM (active); in experiment [17], 108 nM (active) and 30.9 nM (active) and 298 nM (active); in experiment [4] it was 121 nM (active) and 43.6 nM (active) and 237 nM (active); in experiment [7], 27.2 µM (active) and 24.5 µM (active); in experiment [8], 0.674 µM (active); in [10] it was 33.9 µM (active) and 433 nM (active) and 422 nM (active). Moreover, the Potency in [11] was 5.49 µM (active) and 9.52 µM (active). In addition, the Potency result in experiment [5] and in experiment [9] was “inactive” each time.
Consider `O=C1C[C@@H]2OCC=C3CN4CC[C@]56c7ccccc7N1[C@H]5[C@H]2[C@H]3C[C@H]46`, for which the Potency result in experiment [1], in experiment [4], in experiment [6], in [7], in [8] and in experiment [9] was “inactive” each time. Besides, the Potency entry in experiment [10], in [13], in [11] and in experiment [14] was “inactive” each time.
With `Brc1ccc(Oc2ccc(Br)cc2Br)c(Br)c1`, the Potency in experiment [1] was 43.7 µM (active). Further, the Potency entry in experiment [4], in experiment [5], in experiment [7], in [8], in experiment [9] and in [10] was “inactive” throughout. For the same molecule, the Potency entry in experiment [11], in experiment [14] and in experiment [18] was “inactive” throughout.
With `CC(C)C(Nc1ccc(C(F)(F)F)cc1Cl)C(=O)OC(C#N)c1cccc(Oc2ccccc2)c1` (stereo not drawn), the Potency result in experiment [1], in [17], in experiment [2], in experiment [4], in [5] and in experiment [6] was “inactive” throughout. Further, the Potency result in experiment [7], in experiment [8], in experiment [9], in experiment [10] and in experiment [11] was “inactive” in each case.
In the case of `CCC[CH2][Sn]([CH2]CCC)([CH2]CCC)[O][Sn]([CH2]CCC)([CH2]CCC)[CH2]CCC`, the Potency in experiment [1] was 0.676 µM (active); in experiment [17], 759 nM (active); in experiment [6] it was 0.603 µM (active); in experiment [7] it was 0.852 µM (active); in [8], 0.24 µM (active); in experiment [9], 269 nM (active). For the same molecule, the Potency was 0.168 µM (active) in experiment [13] and 0.537 µM (active) in experiment [11].
Consider `CC[C@H](C)[C@H]1O[C@]2(C=C[C@@H]1C)C[C@@H]1C[C@@H](C/C=C(\C)[C@@H](O[C@H]3C[C@H](OC)[C@@H](O[C@H]4C[C@H](OC)[C@@H](NC)[C@H](C)O4)[C@H](C)O3)[C@@H](C)/C=C/C=C3\CO[C@@H]4[C@H](O)C(C)=C[C@@H](C(=O)O1)[C@]34O)O2`, for which the Potency was 3.09 µM (active) in experiment [1]; 3890 nM (active) in experiment [17]; 5.49 µM (active) in experiment [3]; 8.71 µM (active) in experiment [4]; 3.09 µM (active) in [6]; 4.36 µM (active) in experiment [7]. The Potency in [8] is 34.7 µM (active); in experiment [9], 19500 nM (active); in [11], 13.8 µM (active).

For the origin of these results see PubChem BioAssay (Tox21).
